# Entries with a potency or affinity are not part of this list.
# Experiments:
# Klebsiella pneumoniae = conditions: Concentration 32 ug.mL-1;; ASSAY_TEST Inhibition of Bacterial Growth; detection method Absorption (OD600); MEDIA CAMHB; plate type 384well; NBS; CORNING #3640; time 18 hr
# Candida albicans = conditions: Concentration 32 ug.mL-1; ASSAY_TEST Inhibition of Fungal Growth; detection method Absorption (OD530)
# Cryptococcus neoformans = conditions: Concentration 32 ug.mL-1; ASSAY_TEST Inhibition of Fungal Growth; detection method Resazurin; Absorption (OD600-OD570); plate type 384well; NBS; CORNING #3640
Compound,Inhibition (Klebsiella pneumoniae) [%],Inhibition (Candida albicans) [%],Inhibition (Cryptococcus neoformans) [%]
COc1cccc(N(Cc2ccc(F)cc2)S(=O)(=O)c2ccc3nncn3c2)c1,-3.46,1.11,-15.36
COc1ccc(OC)c(NC(=O)Cn2nc3c4c5c(sc4ncn3c2=O)CCCC5)c1,8.89,0.7,-30.54
O=C(Cn1nc2c3cc(-c4ccc(Cl)cc4)nn3ccn2c1=O)Nc1ccc2c(c1)OCO2,13.7,-0.02,-18.97
CC(C)CCNC(=O)CSc1nnc2c(=O)n(-c3ccc(F)cc3)ccn12,11.65,4.94,-13.8
Cc1ccc(NC(=O)Cn2nc3c(Sc4ccccc4)nccn3c2=O)c(C)c1,7.2,3.33,-10.8
COc1ccc(NC(=O)C(C)Sc2nnc3c(=O)n(-c4cccc(OC)c4)ccn23)cc1 (stereo not given),4.86,-0.02,-10.81
CCc1ccc(NC(=O)Cn2nc3cc(C)nc(Nc4ccc(C)c(F)c4)n3c2=O)cc1,10.82,3.74,-2.27
Cc1ccc(NC(=O)Cn2nc3c(Oc4cccc(C)c4C)nccn3c2=O)c(Br)c1,10.09,-2.33,-8.9
COC(=O)c1ccccc1NC(=O)Cn1nc2c(SC3CCCCC3)nccn2c1=O,12.08,1.97,-21.3
O=c1n(Cc2nc(-c3ccc4c(c3)OCO4)no2)nc2ccc(-c3ccccc3)nn12,-1.48,6.34,-13.29
COc1ccc(NC(=O)Cn2nc3c(N4CCCC4)nccn3c2=O)cc1Cl,15.87,1.28,-15.33
CCc1nnc2c(S(=O)(=O)N(Cc3cc(F)cc(F)c3)c3ccc(C)cc3)cccn12,20.07,3.29,-8.74
COc1ccccc1NC(=O)Cn1nc2c(Oc3ccc(Cl)cc3)nccn2c1=O,6.51,22.33,-8.59
Cc1nnc2c(=O)n(CC(=O)Nc3cccc(F)c3)c3ccccc3n12,11.8,1.2,-2.05
COc1ccccc1N1CCN(C(=O)Cn2nc3c(Sc4cccc(C)c4)nccn3c2=O)CC1,-0.72,2.52,-34.84
Cc1cc(F)ccc1NC(=O)Cn1nc2c(SCc3ccc(Cl)cc3)nccn2c1=O,8.05,13.65,-20.69
O=S(=O)(c1ccc2nncn2c1)N(Cc1ccc(F)cc1)c1ccc(F)c(F)c1,5.64,2.31,-6.65
CSc1cccc(NC(=O)Cn2nc3c(SCc4ccc(Cl)cc4)nccn3c2=O)c1,7.71,19.01,-40.36
O=C(Cn1nc2ccc(SCc3ccc(Cl)cc3)nn2c1=O)NC1CCCCC1,3.63,3.05,-27.33
Cc1nnc2c(SCC(=O)Nc3ccc(Br)cc3F)nc3ccccc3n12,10.56,0.1,-6.82
Cc1cccc(Oc2nccn3c(=O)n(CC(=O)Nc4ccccc4C(F)(F)F)nc23)c1C,10.49,-0.97,-7.67
CCc1nnc2c(S(=O)(=O)N(Cc3cccc(C)c3)c3ccc(C(C)C)cc3)cccn12,14.47,4.99,-9.13
COc1ccc(NC(=O)Cn2nc3ccc(SCc4ccc(Cl)cc4)nn3c2=O)cc1,1.71,48.76,-13.57
CCc1ccccc1NC(=O)Cn1nc2n(C)c(=O)c3c(c(-c4ccccc4)cn3C)n2c1=O,1.01,6.61,-4.79
COc1cccc(CNC(=O)CSc2nnc3c(=O)n(-c4cccc(OC)c4)ccn23)c1,10.15,1.25,-6.98
Cc1ccccc1NC(=O)Cn1nc2c(SC3CCCCC3)nccn2c1=O,5.55,-0.37,-26.02
CCc1nnc2c(SCC(=O)Nc3ccc(Br)cc3)nc3ccccc3n12,-1.42,31.58,-6.67
CC(=O)c1ccc(NC(=O)Cn2nc3ccc(Sc4ccccc4)nn3c2=O)cc1,-6.33,15.65,-7.51
Cc1cccc(Oc2nc3ccccc3n3c(=O)n(CC(=O)Nc4ccc5c(c4)OCCO5)nc23)c1C,14.16,-0.7,-31.77
CCOC(=O)c1ccc(NC(=O)Cn2nc3ccc(-c4ccc(Cl)cc4)nn3c2=O)cc1,8.58,-0.49,-7.91
